Source: PubChem BioAssay
Only some compounds are listed: those with a hit (about 1.4% of all), similar ones and a draw of the others.
IDE cell activ = activators of human insulin-degrading enzyme in cells. P14735. HEK cells, FAbeta-B cleavage, fluorescence polarization; 0% vehicle, 100% cell-free pure enzyme wells. activation, % at 5.96 µM. 0.073% of 340,000 active. AID 493087;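 active = activation above the mean of all tested compounds plus 3 SD, set per screening campaign, cut at about 17% in these data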
Target sequence (P14735 whole entry, looked up): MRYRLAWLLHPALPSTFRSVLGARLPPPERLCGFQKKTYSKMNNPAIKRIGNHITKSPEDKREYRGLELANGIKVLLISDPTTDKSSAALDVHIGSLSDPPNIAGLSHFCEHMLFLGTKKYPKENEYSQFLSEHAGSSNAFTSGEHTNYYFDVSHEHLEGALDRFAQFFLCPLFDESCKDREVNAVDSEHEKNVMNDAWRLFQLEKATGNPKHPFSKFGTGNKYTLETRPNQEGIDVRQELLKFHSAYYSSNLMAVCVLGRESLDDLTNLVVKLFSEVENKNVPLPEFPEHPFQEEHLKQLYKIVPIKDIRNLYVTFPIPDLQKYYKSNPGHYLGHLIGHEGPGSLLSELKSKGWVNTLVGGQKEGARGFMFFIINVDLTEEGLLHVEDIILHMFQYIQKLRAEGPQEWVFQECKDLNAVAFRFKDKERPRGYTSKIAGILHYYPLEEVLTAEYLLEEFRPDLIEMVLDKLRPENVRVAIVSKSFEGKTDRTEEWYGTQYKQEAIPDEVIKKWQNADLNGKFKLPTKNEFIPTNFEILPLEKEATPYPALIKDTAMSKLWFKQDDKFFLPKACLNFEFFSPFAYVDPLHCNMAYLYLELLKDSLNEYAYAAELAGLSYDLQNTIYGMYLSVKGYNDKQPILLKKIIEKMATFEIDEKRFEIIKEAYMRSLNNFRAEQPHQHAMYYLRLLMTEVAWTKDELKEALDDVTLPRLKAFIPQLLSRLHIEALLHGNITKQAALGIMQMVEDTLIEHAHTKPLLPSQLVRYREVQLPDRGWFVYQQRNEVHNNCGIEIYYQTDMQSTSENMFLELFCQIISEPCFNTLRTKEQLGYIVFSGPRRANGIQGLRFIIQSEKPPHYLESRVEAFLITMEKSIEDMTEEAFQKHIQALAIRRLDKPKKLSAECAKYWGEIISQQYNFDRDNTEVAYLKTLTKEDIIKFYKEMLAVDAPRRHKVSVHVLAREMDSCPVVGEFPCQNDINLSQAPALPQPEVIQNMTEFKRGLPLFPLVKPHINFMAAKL
HNF4A DNA FP = change in binding of human HNF4 alpha to DNA; activity change, % at 10 µM; HNF4a-FITC DNA binding, fluorescence polarization, 1 h; 0.3% of 360,000 active; P41235; in the data active = activity change above about 30%, passing the limit was not always enough
CRFBP-R2 agonist = CRF-BP/CRF-R2 complex agonism | HEK293 CRF-R2/CRF-BP, calcium dye fluorescence (FLIPR); percent of saturating CRF peptide response | activation, % at 13.2 µM | 0.46% of 350,000 active | AID 588473;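 active = activation of at least 50%, plus an integration ratio under a set limit after plate pattern correction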;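 note: plate controls were neutral control wells without compound for no effect and CRF at EC100 for full effect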
IDE inh = cellular human IDE inhibition; HEK cells, FAbetaB cleavage, fluorescence polarization; inhibition, % at 5.59 µM; AID 434962; P14735; 0.41% of 320,000 active;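 active = percent inhibition above the average of all tested compounds plus 3 SD, set per screening campaign, cut at about 16% in these data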;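 note: IDE supplied by intact live HEK cells; FP after avidin binding of uncleaved biotin substrate so inhibition keeps polarization high; 0% = DMSO wells and 100% = 60 µM reference IDE inhibitor Ii1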
TPT1 inhibitor = inhibitors of Candida albicans tRNA 2'-phosphotransferase TPT1 | recombinant caTPT1, FP RNA substrate dephosphorylation | inhibition, % at 5 µM | 0.81% of 300,000 active | AID 1962;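 active = inhibition above the mean of all tested compounds plus 3 SD, set per screening campaign, cut at about 24% in these data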;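 note: plate controls were DMSO alone for no effect and ferristatin control at 100 nM for full effect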
* marks the source's active call; other numbers are inactive results; . = not tested or not shown.

SMILES	IDE cell activ	HNF4A DNA FP	CRFBP-R2 agonist	IDE inh	TPT1 inhibitor
O=C(c1ccc2nc3ccccc3c(=O)n2c1)N1CCN(Cc2ccc3c(c2)OCO3)CC1	7	39*	-3	-1	2
COc1ccc(CCn2c(=N)c(C(=O)NC3CCCC3)cc3c(=O)n4ccccc4nc32)cc1	2	3	3	0	2
Nc1nc(NCC(=O)O)nc(NC2CCCCC2)c1[N+](=O)[O-]	5	46*	-2	.	.
CSCCC(NC(=O)c1ccco1)C(=O)OC(C)C(=O)NC(=O)NC1CCCCC1 (configuration not stated)	4	-42	183*	5	0
O=C(Nc1cccc(F)c1)c1cc(S(=O)(=O)N2CCOCC2)ccc1N1CCCC1	3	-2	66*	4	.
CC(OC(=O)c1ccc(Cl)nc1)C(=O)NC1(C#N)CCCCC1 (configuration not stated)	18*	9	2	2	3
O=c1[nH]c2cc3c(cc2cc1C(c1nnnn1C1CCCCC1)N1CCSCC1)OCCO3 (configuration not stated)	-6	4	54*	-2	3
CC12CCC(=O)N1C(C(=O)NNC(=O)c1ccc(Br)cc1)CS2 (configuration not stated)	4	2	0	-2	.
O=C(c1ccc2ccccc2c1)N1CCN(Cc2ccccc2)CC1	0	6	0	2	2
Cc1ccccc1OCCC(=O)Nc1cc(S(=O)(=O)N2CCCCC2)ccc1N1CCN(C)CC1	3	5	68*	.	.
FC(F)(F)c1cc(CCN2CCNC[C@@H]2CC2CCCCC2)cc(C(F)(F)F)c1	23*	3	15	-3	.
Cc1nnc(NC(=O)c2sc3nc(-c4cccs4)cc(C(F)(F)F)c3c2N)s1	-27	68	213*	19*	47*
O=C1NC(=S)N/C1=C/C=C/c1ccccc1	-1	1	2	-1	0
CCOC(=O)C1=C(COC(=O)c2ccc3ccccc3c2O)NC(=O)NC1C (configuration not stated)	3	-23	53*	1	.
CC1(c2ccc(Cl)cc2)NC(=O)N(CC(=O)N2CCc3ccccc32)C1=O (configuration not stated)	4	1	82*	0	.
COc1ccc([C@H]2CC(=O)C=C(c3cc(Br)ccc3OC)C2)cc1	1	-3	2	1	.
COC(=O)CSc1nnc(CNC(=O)c2cc(OC)c(OC)c(OC)c2)n1C	5	28*	-2	4	-1
O=C(Nc1nc2ccccc2s1)c1ccc(Cl)s1	-2	-4	1	4	5
CCCCN(C)C1=CC2=CC(=C(C#N)C#N)CCC2CC1 (configuration not stated)	46*	-98	494	-13	3
COc1cccc(/C=C2\SC(=S)N(CCCC(=O)Nc3cccc(C(=O)O)c3)C2=O)c1	.	0	2	.	.
Cc1ccccc1-n1c(SCC(=O)N2CCN(c3ccccn3)CC2)nnc1N1CCOCC1	4	1	-2	-3	.
O=C(NCC(c1ccco1)N1CCCC1)c1ccc(S(=O)(=O)Nc2ccc(F)cc2)cc1 (configuration not stated)	-3	0	23	4	.
CCN1CCc2c(sc(NC(=O)c3ccc(C(=O)c4ccccc4)cc3)c2C(N)=O)C1	-5	5	10	4	11
COc1ccccc1NC(=O)Nc1ccccc1C(=O)NCCCN1CCOCC1	0	3	1	7	-2
Cn1c(CN2CCOCC2)nnc1SCc1ccccc1	-15	-3	1	2	-2
SMILES	IDE cell activ	HNF4A DNA FP	CRFBP-R2 agonist	IDE inh	TPT1 inhibitor
CC(C)(C)N1C(=O)c2ccccc2NC(=O)C1C(=O)NCCc1ccccc1F (configuration not stated)	.	-2	.	.	.
CCN(CC)c1ccc(C(=C2C=CC(=[N+](CC)CC)C=C2)c2ccccc2)cc1	-10	0	91*	.	.
CCCCc1ccc(NC=C2C(=O)OC3(CCCCC3)OC2=O)cc1	2	2	145*	-2	0
CC(C)n1cc(/C=C/c2cc[n+](C)cc2)c2ccccc21	-32	67	58*	.	.
CC(C)Oc1ccc(C(=O)Nc2ccc(N3CCCCC3)cc2)cc1	1	82*	2	6	-3
Cc1ccccc1CN(CC1CCC(C(=O)O)CC1)C(=S)Nc1ccccc1F (configuration not stated)	3	-1	0	3	5
O=C(NCc1ccco1)C1CC(c2ccccc2O)=NO1 (configuration not stated)	3	1	77*	6	-1
Cc1ccc(N=Nc2c(O)ccc3n[nH]nc23)cc1	55*	2	-2	.	.
CCCC(CCC)C(=O)Nc1cccc(-c2cn3c(n2)SCC3)c1	1	38*	-1	-1	1
COc1cc(/C=C2/SC(=S)N(Cc3ccccc3)C2=O)ccc1OCC(=O)O	-2	8	0	13	10
O=C(Nc1ccc(Cl)cc1Cl)c1ccc2c(=O)n3c(nc2c1)CCC3	1	-1	29	-10	-1
CN1CCc2c(sc3c2C(=O)NC(/C=C\c2ccccc2)N3)C1 (configuration not stated)	.	9	17	11	22
COc1ccc(N2CCN(C(=O)c3ccc(N(C)S(=O)(=O)c4ccc(C)cc4)cc3)CC2)cc1	-1	4	-1	11	-3
O=C(Nc1ccccc1F)C1CC1c1ccccc1 (configuration not stated)	3	2	1	0	0
CCCCn1c(/N=C/c2ccc3c(c2)OCO3)nc2ccccc21	7	-5	0	-2	-5
CCOC(=O)c1ccc(NC(=O)CCC(=O)NCc2ccco2)cc1	1	-4	-1	-1	-1
CC(=O)c1ccc2c(c1)c(C#N)c1ccccc1[n+]2[O-]	8	-6	101*	.	.
S=c1[nH]ncn1/N=C/c1ccccc1	-3	44*	-2	-2	-4
CC(C)(C)C(=O)NC(=S)NNC(=O)c1ccc(Cl)cc1Cl	9	2	129*	1	-4
Cc1ccc(NC(=O)c2ccccc2NS(=O)(=O)c2ccc(F)cc2)cc1S(=O)(=O)N1CCCCC1	2	-1	46	0	-6
Cc1sc2c3ccsc3ccc2[n+]1C	-16	4	-1	9	0
Cn1c(N)c(C(=O)COC(=O)CSc2ccccc2)c(=O)n(C)c1=O	2	3	0	1	-2
COC1=C/C(=C/c2c(N)n3nc(-c4ccc(C)cc4)sc3nc2=O)C=CC1=O	-73	60*	195*	.	.
CCOc1ccc(NC(=O)/C(C#N)=C\c2ccc(N3CCCC3)c(C)c2)cc1	-4	98	99*	.	.
O=C(Nc1ccc(Br)cc1)NC1CCCCCCC1	-4	0	7	-2	-2
